Vaccinia Venus: qHTS for Stage-Specific Inhibitors of Vaccinia Orthopoxvirus: Venus Reporter Primary qHTS; Potency, µM (highest dose often 36.5 µM), for the others: top-dose activity change, negative = inhibition, hits mostly inhibitors; Vaccinia virus Venus reporter expression, fluorescence; actives 0.46% (n = 330,000); calls by dose curve; tested in A549 cells; also: potency is read from the fitted curve at half-maximal effect; nearly all actives have a fitted effect of over 30% in size
HCMV inh: qHTS Assay for inhibitors of the human cytomegalovirus (HCMV). actives 4.5% (n = 410,000). activity change, negative = inhibition, % at 57.5 µM. HFF cells, HCMV-luciferase reporter, 72 h; active compounds read low. AID 1259415, 2018; in the data active = activity change below about -60%; inconclusive = no clear call, values can overlap the other calls; inactive = above about -39%
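HFF cells seeded 16 h at 37C, treated with compounds, infected with luciferase-reporter HCMV at MOI 1 PFU/cell; luciferase read at 72 h post infection, normalized to buffer-only and Salinomycin controls.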
Lassa entry inh: qHTS for Inhibitors of binding or entry into cells for Lassa Virus; Lassa virus pseudotype entry inhibition, cell reporter; Potency, µM (doses to about 37.9 µM), inactives show at the highest dose activity change, negative = inhibition, actives largely listed as inhibitors; actives 1.2% (n = 300,000); AID 540256, 2011; calls by dose curve; tested in HEK293 cells; also: potency is read from the fitted curve at half-maximal effect; nearly all actives have a fitted effect of over 50% in size
Marburg entry inh: qHTS for inhibitors of binding or entry into cells for Marburg Virus; Marburg virus pseudotyped entry inhibition, cell reporter; Potency, µM (highest dose often 37.8 µM), for the others: at the top dose activity change, negative = inhibition, actives largely listed as inhibitors; actives 1.8% (n = 300,000); calls by dose curve; tested in HEK293 cells; also: potency is read from the fitted curve at half-maximal effect
VACV mCherry inh: qHTS for Stage-Specific Inhibitors of Vaccinia Orthopoxvirus: mCherry Reporter Primary qHTS | Vaccinia virus mCherry reporter infection, fluorescence | Potency, µM (titrated, usually from 36.5 µM), without a hit: at the top dose activity change, negative = inhibition, actives largely listed as inhibitors | actives 0.63% (n = 310,000) | AID 720579, 2013; calls by dose curve; tested in A549 cells; also: potency is read from the fitted curve at half-maximal effect; nearly all actives have a fitted effect of over 35% in size
FMDV antiviral: High Throughput Screening for Foot and Mouth Disease Virus Antivirals; AID 1159524, 2015; Potency, µM (series often up to 57.9 µM), inactives show at the highest dose activity change, negative = inhibition, most hits filed as inhibitors; FMDV antiviral cell-based qHTS; actives 1.2% (n = 410,000); calls by dose curve; tested in HEK293T cells; also: read-out not given here; potency is read from the fitted curve at half-maximal effect; nearly all actives have a fitted effect of over 45% in size
An asterisk follows results filed as active; i = inactive; ? = inconclusive; . = not tested or not shown; ! = not confirmed by another sample; [ ] = another dose, or the depositor's remark. An excerpt weighted towards active compounds, which were near 6.5% of everything screened. % is scaled to controls: 0 for no effect and ±100 for the full control effect.

SMILES | Vaccinia Venus | HCMV inh | Lassa entry inh | Marburg entry inh | VACV mCherry inh | FMDV antiviral
Cc1cc(C)n(-c2cccc(C(=O)NCC3Cc4cccc(-c5ccccn5)c4O3)c2)n1 (centres undefined) | -26.7% | . | . | . | ? | -27.9%
O=C(NCc1cccs1)c1ccc2ccccc2n1 | -8.1% | -10.4 | 6.51µM* | 4.8% | -21.0% | 28.6%
COc1ccccc1CNC(=O)c1c[nH]c2ccc(S(=O)(=O)Nc3cc(C)cc(C)c3)cc2c1=O | -9.2% | 1.0 | -13.7%[46.1 µM] | . | -17.4% | 0.2%
CCOC(=O)c1ccc(N=C2SC(C(=O)Nc3ccc(C(=O)O)cc3)CC(=O)N2Cc2cccs2)cc1 (centres undefined) | -10.9% | -70.9* | -22.5%[46.1 µM] | ? | i | -21.0%
O=C(CSc1nnc(-c2cccs2)n1-c1ccccc1)N1CCCc2ccccc21 | . | -26.0 | ? | 11.6µM* | . | -16.5%
CCc1nc(N2CCN(C(=S)NCCCOC)CC2)c2c3c(sc2n1)CCCC3 | . | -63.6* | . | . | . | ?
CN(C)c1nc(CN2CCCCC2c2cccnc2)nc2ccccc12 (centres undefined) | -7.1% | . | . | . | -16.3% | -14.1%
COc1cc(CNC(=O)c2ccc3c(c2)c(C)c(C)n3Cc2cccc(C)c2)cc(OC)c1OC | -4.0% | -86.7* | 3.2%[46.1 µM] | . | -25.4% | 0.0%
CC(C)C(=O)N1c2nc(C(C)C)nn2C2(CCCCC2)[C@@H]2CCCC[C@@H]21 | -18.0% | 6.3 | 2.5%[46.1 µM] | -8.2%[46.1 µM] | -6.2% | ?
COC(=O)CCCC1=CC2=C(c3ccccc3)C(=O)C(C)(OC(=O)C3CCCC3)C(=O)C2=CN1c1ccccc1 (centres undefined) | -13.3% | 30.0 | . | 3.6%[14.2 µM] | i | -3.9%
CCOc1ccccc1NC(=O)c1nc(SCc2ccccc2F)ncc1Cl | 6.5% | . | . | . | -0.4% | .
Cc1ccc(/C([O-])=C(/C(=S)NCc2ccc3c(c2)OCO3)[n+]2ccc(N(C)C)cc2)c(C)c1 | -25.0% | -70.1* | ? | -3.4%[14.2 µM] | -7.8% | -13.0%
Cc1cc(C)c2c(=O)c3c(oc2c1)C(=O)N(Cc1ccc(F)cc1)C3c1cccc(O)c1 (centres undefined) | ? | -65.6* | -36.8%[46.1 µM] | ? | -28.3% | -10.9%
CC(=O)Oc1ccc(OC(C)=O)c(SCCCCCN2CCOCC2)c1 | . | ? | ? | 16.4µM* | . | ?
O=C(NC1CCCCC1)c1cnn2c1NC(=C1CC1)C=C2C(F)F | ? | . | . | . | -22.9% | .
CC(NCc1cc(Br)ccc1OCC(=O)NCc1ccccc1)c1ccccc1 (centres undefined) | . | -76.4* | . | . | . | ?
Cc1ccc(-c2cc(-c3ccccc3)no2)c(O)c1 | 0.5% | 3.2 | 5.01µM* | ? | -13.4% | ?
N=c1c2c(n(Cc3ccc(Cl)c(Cl)c3)c3c1CCC3)CCCC2 | ? | -86.4* | ? | ? | . | ?
O=C(N/N=C/c1ccc(F)cc1)c1c(O)c2ccccc2[nH]c1=O | 0.7% | -21.4 | -1.6% | 16.8% | -9.8% | ?
COC(=O)[C@@]1(C#N)CC(=O)N([C@@H](C)c2ccccc2)[C@H]1c1ccc(OC)cc1 | . | -2.7 | . | . | . | .
CCc1ccc(Nc2ncc3c(n2)CC(c2ccc(OC)cc2)CC3=O)cc1 (centres undefined) | . | -64.1* | 0.517µM* | 18.3µM* | . | -1.7%
COC(=O)C/C=C\[C@@H](C)[C@@H](/C=N\OC[C@@H]1O[C@H](c2ccccc2)C=C[C@@H]1Oc1ccc(OC)cc1)NS(=O)(=O)c1ccc(C)cc1 | . | . | . | 1.0%[14.2 µM] | . | .
COc1cccc(OC)c1OC[C@H](C)CNC[C@@H]1CCCO1 | . | . | . | -13.3% | . | .
COc1ccc(Cl)cc1Nc1nc(-c2sc(NC(=O)C(C)(C)C)nc2C)cs1 | -24.9% | -90.3* | . | . | -28.9% | -34.7%
COc1ccc(Cl)cc1NC(=O)Cn1c(=O)n(Cc2cccs2)c(=O)c2cccnc21 | 0.5% | -26.3 | . | ? | -11.9% | 5.6%
SMILES | Vaccinia Venus | HCMV inh | Lassa entry inh | Marburg entry inh | VACV mCherry inh | FMDV antiviral
Cc1ccc(N/C=C/C(=O)c2ccc(C)cc2)cc1 | -5.0% | 51.1 | -28.1% | ? | -9.6% | 3.6%
COC(=O)c1ccc(CSc2nnc(-c3ccncc3)o2)o1 | ? | 13.9 | 1.9% | 10.9% | ? | -1.9%
COc1ccc(NC(=O)C2CCN(S(=O)(=O)c3c(C)noc3/C=C/c3ccco3)CC2)cc1 | 2.4% | -66.8* | 0.9%[46.1 µM] | 8.7%[46.1 µM] | 0.8% | -24.1%
CCCCC(CC)CN=C(N)NC(N)=NCCCCCCN=C(N)NC(N)=NCC(CC)CCCC (centres undefined) | 10µM* | . | . | . | ? | ?
CCc1ccc(-c2nc(SCC(=O)N(CCOC)c3c(N)n(Cc4ccccc4)c(=O)[nH]c3=O)n[nH]2)cc1 | -5.1% | -78.7* | ? | -3.0% | -13.0% | 16.6%
CCC1CCCCN1CCCNC(=O)c1cn(CC)c2ccc(S(=O)(=O)N(C)C3CCCCC3)cc2c1=O (centres undefined) | -8.8% | -69.1*! | 27.5%[46.1 µM] | -17.0%[46.1 µM] | -15.7% | 9.3%
Fc1ccc(CCNC(=S)Nc2ccc(F)c(Cl)c2)cc1 | ? | -65.7* | ? | 4.3%[46.1 µM] | ? | -28.9%
COc1ccc(-c2nc3cnc(Nc4cccc(OC)c4)nc3n(C[C@H]3CCCO3)c2=O)cc1 | . | . | . | . | . | -1.5%
CC(C)(C)c1ccc(C(=O)NCCC(=O)NCc2ccc(F)cc2)cc1 | -13.1% | -82.2* | . | . | i | -24.3%
Cc1cccc2cc(CN(C(=S)NCC(C)C)C3CCCC3)c(=O)[nH]c12 | -21.2% | -18.8 | -16.8% | ? | -12.3% | -9.1%
O=C1C=C(Nc2cccc3cccnc23)c2ccccc2C1=O | 5.5% | -74.9* | -0.1%[46.1 µM] | ? | ? | 28.2µM*
CC(=O)Nc1ccc(NC(=O)c2nc(S(=O)(=O)Cc3ccccc3)ncc2Cl)cc1 | . | -86.3* | . | . | . | 31.6µM*
Cn1c(=O)c2c(nc(SCCN3CCCCC3)n2Cc2ccc(Cl)cc2)n(C)c1=O | -19.9% | -95.1* | ? | ? | ? | -5.3%
Cc1cc(C)nc(/N=C(\N)Nc2cccc(OCc3ccccc3)c2)n1 | . | -72.6* | . | . | . | 31.6µM*
Cc1c(Cl)cccc1-c1ccc(C(=O)Nc2ccc(F)cc2)o1 | 7.8% | 30.5 | 4.0%[46.1 µM] | . | 0.2% | 2.4%
c1ccc(-c2cccc(-c3ccccc3)n2)cc1 | . | -64.6* | . | . | . | 54.0%
NC(N)=N/N=C/c1ccc(Cl)c(Cl)c1 | -25.0% | ? | ? | ? | -23.3% | -23.0%
Cc1cccc(N2CCN(C(=O)c3[nH]c(C(F)(F)F)nc3-c3ccccc3)CC2)c1C | ? | -87.2* | . | . | ? | -10.3%
CN(C)CCCn1c(N)c(S(=O)(=O)c2ccccc2)c2nc3ccccc3nc21 | -4.1%[7.34 µM] | . | 0.1% | -19.6%[46.1 µM] | -19.5%[7.34 µM] | 12.2%

Assay outcomes deposited in PubChem by National Center for Advancing Translational Sciences (NCATS).
